Measurements taken from ChEMBL document CHEMBL3988442, “University of Dundee, Small-Polar-MMV Screening Library” (2021).

Columns and labels:
[1] = target: T1, Aspartate--tRNA(Asp/Asn) ligase (Mycobacterium tuberculosis (strain ATCC 25618 / H37Rv)) (UniProt P9WFW3); assay: Assay for Asp RNA synthetase-1 from Mycobacterium tuberculosis; assay type: functional; parameters: scale not given: direction of the effect not stated beside the values; conditions: 30 µM; further: in the data most compounds retested in dose-response had high values
T1 sequence (whole entry): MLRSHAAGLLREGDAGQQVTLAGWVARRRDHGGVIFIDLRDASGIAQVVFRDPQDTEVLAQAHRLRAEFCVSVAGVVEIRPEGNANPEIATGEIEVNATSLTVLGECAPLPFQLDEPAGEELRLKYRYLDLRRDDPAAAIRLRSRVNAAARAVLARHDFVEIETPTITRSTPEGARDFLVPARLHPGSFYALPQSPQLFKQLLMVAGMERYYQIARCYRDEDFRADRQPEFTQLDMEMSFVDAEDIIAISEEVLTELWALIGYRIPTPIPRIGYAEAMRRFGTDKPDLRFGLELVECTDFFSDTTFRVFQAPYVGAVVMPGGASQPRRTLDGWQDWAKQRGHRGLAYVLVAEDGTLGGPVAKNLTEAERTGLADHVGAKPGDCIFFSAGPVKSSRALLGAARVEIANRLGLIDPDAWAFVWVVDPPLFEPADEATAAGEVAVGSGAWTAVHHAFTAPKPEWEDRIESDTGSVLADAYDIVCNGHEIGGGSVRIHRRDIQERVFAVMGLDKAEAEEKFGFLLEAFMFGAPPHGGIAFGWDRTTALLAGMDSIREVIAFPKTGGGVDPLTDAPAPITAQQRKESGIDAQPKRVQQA

[2] = target: Shiga toxin 2 (Escherichia coli O157:H7) (UniProt P09385+P09386); assay: E. coli 0.157:H7 Shiga Toxin SOP - stx2 screening assay; assay type: functional; parameters: scale not given: direction of the effect not stated beside the values; conditions: 30 µM

| SMILES | Percent Effect [1] [%] | Percent Effect [2] [%] |
| --- | --- | --- |
| Cc1cc(C)n(-c2cncc(N3CCN(C(=O)C(C)(C)C)CC3)n2)n1 | 0.549 | -19.9 |
| O=C(C1CCOCC1)N1C[C@@H]2[C@@H](C1)OCC(=O)N2CC1CC1 | 3.77 | -0.921 |
| Fc1cccc(-n2ccc(CN3CCCCC3Cn3cncn3)n2)c1 (stereo not drawn) | -3.17 | 17.2 |
| CNc1cc(C2CCCN2Cc2ccccc2OCC(=O)O)ccn1 (stereo not drawn) | 5.46 | 4.73 |
| O=S1(=O)N=C(SCc2ccc(Cl)cc2)Nc2ccc(F)cc21 | -0.189 | -5.93 |
| CC(=O)Nc1cccc(C(=O)Nc2cnc3n2CCCC3)c1 | 2.26 | -9.23 |
| CC(=O)NCCNC(=O)c1cnc(-c2ccccc2)nc1 | 4.64 | -11.3 |
| CC(C)c1nccn1C1CCCN(C(=O)c2ccc3[nH]nnc3c2)C1 (stereo not drawn) | -3.89 | -22.6 |
| CCc1ncc2c(n1)CN(CC(=O)NCCOc1ccccc1)CC2 | 2.89 | 23.5 |
| COc1ccccc1[C@@H]1CN(C(=O)c2csc(C)n2)C[C@H]1C(=O)O | 2.17 | -9.43 |
| COCCC1(CO)CCCN(Cc2ccc(F)c(C)c2)C1 (stereo not drawn) | 6.95 | 15.6 |
| CN(Cc1nnc(-c2ccco2)o1)C1CCCN(c2cccnn2)C1 (stereo not drawn) | 0.611 | -78.7 |
| COc1ccccc1OCC(=O)Nc1ncccc1OC(F)F | 3.04 | -12 |
| CN(C)C(=O)N[C@@H]1CN(Cc2ccc3c(c2)OCO3)[C@@H]2CCCO[C@@H]21 | -0.291 | -7.65 |
| CCn1cc2c(n1)CN(C(=O)c1ccncc1)CC2COCC1CC1 (stereo not drawn) | 3.06 | -17.4 |
| CCS(=O)(=O)N(C)CC(=O)Nc1ccc(Br)cn1 | -2.34 | -12.9 |
| Cc1cccc(COC[C@@H]2CC[C@H]3[C@H](CCN3Cc3ccco3)O2)n1 | -0.843 | -16.8 |
| C[C@@H]1CN(C2(C(=O)N3CCOCC3)Cc3ccccc3C2)C[C@H](C)O1 | 0.585 | -11.4 |
| Cc1cccc2c1OCCC2NCc1c(C)nn(C)c1N(C)C (stereo not drawn) | 0.256 | 28.5 |
